Assay results taken from the supplement of paper PMC12636033.
± gives the standard deviation of the averaged measurements. The full ranking holds about 33,000 sequences; the median of “E-score (rank enrichment, -0.5 to 0.5)” is about -0.0068, and the highest 2% start at about 0.24. For the sample, the highest values were picked, then their nearest neighbours and some sequences at random.

Tested on: muMax20 (Max(13-93) K31hArg/K57hArg, M65Nle)
Experiment: PBM 8-mer E-score (E-score (rank enrichment, -0.5 to 0.5)); higher = stronger preferential binding
Experimental: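 Protein binding microarray (universal PBM chip covering all 10-mers in fixed probe flanks) with chemically synthesized human Max(13-93) bHLH-LZ analogs (not full-length Max) bearing noncanonical residues (hArg, Tha, Aib, Nle at 65) and aromatic Cys staples. Read-out per 8-mer (and its reverse complement): E-score (rank-based enrichment, -0.5 to 0.5) and Z-score of median probe intensity.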

Row | Sequence | PBM 8-mer E-score
1 | CAACGAGA | 0.0722 ± 0.14
2 | AACGCATA | 0.0704 ± 0.12
3 | TATGGAAA | 0.148 ± 0.034
4 | AATAGAAC | 0.0563 ± 0.077
5 | AAGGATAT | 0.247 ± 0.062
6 | GAGTGGCA | -0.0109 ± 0.066
7 | TACATAAA | 0.239 ± 0.025
8 | AGTACTAC | 0.28 ± 0.035
9 | CTAGTTAC | -0.0138 ± 0.072
10 | GTCCCTCA | -0.00891 ± 0.083
11 | AAGAGCTA | 0.12 ± 0.045
12 | CCAAGTGA | -0.0263 ± 0.0041
13 | AAGCTGAT | 0.313 ± 0.042
14 | AATCAGCC | -0.00374 ± 0.048
15 | CATGGTCC | -0.136 ± 0.14
16 | GATACGCC | -0.108 ± 0.043
17 | GATAATGA | -0.00519 ± 0.014
18 | CATCCATC | 0.0727 ± 0.029
19 | CTGACTAC | -0.0404 ± 0.19
20 | AATATTCC | 0.149 ± 0.012
21 | ATGCAACA | 0.211 ± 0.041
22 | ACACATGA | 0.148 ± 0.068
23 | GACGCTAA | -0.13 ± 0.072
24 | CCATAACA | 0.141 ± 0.035
25 | AATAACAT | 0.256 ± 0.028

Row | Sequence | PBM 8-mer E-score
26 | ACAGCAGG | -0.0464 ± 0.034
27 | AATAAGGG | 0.11 ± 0.12
28 | ACTATGTG | 0.109 ± 0.069
29 | CAGCCAAG | -0.147 ± 0.066
30 | CTGGCCTC | -0.191 ± 0.03
31 | CCATGATA | 0.0877 ± 0.047
32 | ACGTGGCT | 0.249 ± 0.1
33 | AAAAACCG | 0.0778 ± 0.087
34 | AACATATG | 0.136 ± 0.027
35 | GTTATTTA | 0.222 ± 0.014
36 | AAGATATC | 0.155 ± 0.027
37 | ACTGAGGA | -0.126 ± 0.025
38 | ACGCGTGA | 0.148 ± 0.14
39 | CATAATTC | -0.00772 ± 0.086
40 | CTTTTTTC | 0.127 ± 0.031
41 | AAATCGTA | 0.248 ± 0.024
42 | CATTATAA | 0.0818 ± 0.00099
43 | GACGCAGA | -0.0585 ± 0.079
44 | TACTACAA | 0.286 ± 0.0027
45 | ACACATTC | -0.0504 ± 0.14
46 | ACCTATAA | 0.0216 ± 0.083
47 | GCAGATCA | -0.15 ± 0.0073
48 | ACTGGACT | -0.0734 ± 0.014
49 | TCCGCGCA | -0.113 ± 0.072
50 | ACCGAGAA | -0.187 ± 0.0095

Row | Sequence | PBM 8-mer E-score
51 | CACTCGCG | -0.0815 ± 0.047
52 | AAAAATTT | 0.164 ± 0.0071
53 | ATACGTAT | 0.308 ± 0.0025
54 | GGAATAGA | 0.0778 ± 0.075
55 | ACATCCGC | -0.188 ± 0.099
56 | AATTATTG | 0.191 ± 0.012
57 | ACAGAGTC | -0.0304 ± 0.021
58 | ATGTGTAA | 0.204 ± 0.046
59 | TATTTCAA | 0.257 ± 0.016
60 | CATTGATC | 0.196 ± 0.028
61 | CATAAATC | 0.0804 ± 0.0035
62 | ACATCATA | 0.249 ± 0.038
63 | CTAGGTGA | 0.108 ± 0.032
64 | AGTATAGC | -0.0321 ± 0.19
65 | ACATATCG | 0.046 ± 0.074
66 | AGCCGCCG | -0.192 ± 0.18
67 | AGCCTATC | 0.0159 ± 0.029
68 | ACAATCAC | 0.228 ± 0.053
69 | CTCGGTTC | -0.185 ± 0.018
70 | ATCATACG | 0.184 ± 0.071
71 | ATTGCAAA | 0.0872 ± 0.083
72 | CAGTGGGA | -0.0398 ± 0.11
73 | AGGAAGTG | -0.0996 ± 0.0079
74 | AAGCCTAG | 0.0589 ± 0.067
75 | ATATGTGG | 0.261 ± 0.098

Row | Sequence | PBM 8-mer E-score
76 | ATCACACG | 0.157 ± 0.065
77 | ATCTACTA | 0.2783 ± 0.0027
78 | CCCTTATA | 0.199 ± 0.086
79 | ACCCAGTG | -0.0911 ± 0.074
80 | GTCCAGGA | -0.157 ± 0.032
81 | ACCCACGT | 0.341 ± 0.11
82 | CTCTAGTA | 0.118 ± 0.0018
83 | CATAGCAA | 0.209 ± 0.024
84 | ACGTGATC | 0.286 ± 0.1
85 | AATAGGTG | 0.119 ± 0.0048
86 | CGTGAAAA | 0.213 ± 0.11
87 | AGGCGCAA | -0.0721 ± 0.067
88 | TAGGTTCA | -0.12 ± 0.087
89 | AAACACGC | 0.198 ± 0.0045
90 | AAGGCCGT | 0.278 ± 0.095
91 | CCAATAAA | 0.266 ± 0.026
92 | CGGTATGA | -0.017 ± 0.021
93 | CTCCCAGC | -0.118 ± 0.04
94 | ATTAAAAA | 0.0946 ± 0.0066
95 | TGCCTGAA | -0.00136 ± 0.071
96 | ACCATTAA | 0.348 ± 0.021
97 | AAGTATAA | 0.215 ± 0.033
98 | ACGCTAAG | -0.149 ± 0.038
99 | GGTATCTA | -0.022 ± 0.064
100 | AATAATGC | 0.1872 ± 0.0018

Row | Sequence | PBM 8-mer E-score
101 | GGGTAATA | 0.117 ± 0.078
102 | GGGCGGGA | 0.256 ± 0.051
103 | AAAACAAG | 0.111 ± 0.034
104 | AATAATAT | 0.244 ± 0.011
105 | AATGTGAA | 0.211 ± 0.056
106 | ACGTGTCG | 0.237 ± 0.075
107 | ACTCTGAG | -0.217 ± 0.068
108 | CCTCCACG | -0.0554 ± 0.048
109 | ATATTAGA | 0.302 ± 0.026
110 | ATAATAAG | 0.247 ± 0.051
111 | GTTTAATA | 0.218 ± 0.022
112 | ATATATGC | 0.0936 ± 0.17
113 | ACGTGCAG | 0.252 ± 0.00027
114 | AAAAGTAT | 0.249 ± 0.044
115 | TATGGTAA | 0.108 ± 0.0077
116 | CGCGCTAA | -0.0154 ± 0.16
117 | AGTTTATG | 0.0668 ± 0.014
118 | CCATGTAC | 0.0415 ± 0.16
119 | TATATTAA | 0.179 ± 0.025
120 | CTCAGACA | 0.044 ± 0.035
121 | ATATGATG | 0.193 ± 0.013
122 | CCAGGCTA | -0.296 ± 0.027
123 | ATACAAAG | 0.136 ± 0.09
124 | CCGTGCCG | -0.206 ± 0.017
125 | GAATAACC | 0.0359 ± 0.041

Row | Sequence | PBM 8-mer E-score
126 | ATCAAAAG | 0.0605 ± 0.033
127 | ATAAGGAT | 0.246 ± 0.039
128 | TAAGTGTA | 0.159 ± 0.064
129 | CTAATAAG | 0.119 ± 0.044
130 | AATAAATA | 0.245 ± 0.06
131 | ACACATAT | 0.184 ± 0.053
132 | TACCCCAA | 0.157 ± 0.005
133 | CCTCGACA | -0.0844 ± 0.042
134 | AAAAATCT | 0.0641 ± 0.091
135 | AAAATAAA | 0.116 ± 0.064
136 | ACGCTGAA | -0.171 ± 0.049
137 | ACCTAGCG | -0.048 ± 0.057
138 | ATCCTAAG | -0.054 ± 0.025
139 | AATACATT | 0.158 ± 0.021
140 | ATAATACC | 0.261 ± 0.049
141 | CCCAATTC | 0.249 ± 0.0091
142 | ATTCTATG | 0.109 ± 0.0098
143 | CTATATGC | 0.238 ± 0.043
144 | GATCCGAA | -0.13 ± 0.057
145 | CAACTTGG | -0.0581 ± 0.1
146 | GATAAACA | 0.136 ± 0.05
147 | CCTCGTTA | -0.00353 ± 0.0057
148 | ACACGTGC | 0.452 ± 0.05
149 | ATACATAG | 0.181 ± 0.13
150 | ATCACCAG | -0.0679 ± 0.034

Row | Sequence | PBM 8-mer E-score
151 | CCTAAGAA | 0.099 ± 0.038
152 | ACTATTAA | 0.149 ± 0.011
153 | GTTAATCA | 0.204 ± 0.072
154 | AAACACGT | 0.342 ± 0.016
155 | AACAAGTA | 0.101 ± 0.0032
156 | GGGATGGA | 0.0386 ± 0.042
157 | CACATGAA | 0.219 ± 0.014
158 | CAGTCCGG | -0.297 ± 0.023
159 | GGTGAAAA | -0.0373 ± 0.0061
160 | AGCTTTAT | -0.0838 ± 0.085
161 | ATCATGAA | 0.111 ± 0.029
162 | ATTCTAGC | -0.0188 ± 0.08
163 | AAGCATGT | 0.218 ± 0.064
164 | ATAAAACA | 0.31 ± 0.025
165 | TGCTTAAA | 0.024 ± 0.12
166 | AGTCGTGC | -0.11 ± 0.024
167 | ACCGAAAC | -0.0608 ± 0.064
168 | GTGGACGA | -0.0727 ± 0.036
169 | TATAAATA | 0.2587 ± 0.0014
170 | CCTAGACA | -0.0468 ± 0.14
171 | GAGCAGCC | -0.196 ± 0.0049
172 | AGGTCCTA | -0.128 ± 0.083
